Only some compounds are listed: those with a hit (about 6.1% of all), similar ones and a draw of the others.
D1 antag: blocks dopamine activation of the human D1 receptor; HEK293 TREx D1 cells, calcium flux, dopamine EC80; stronger effect = lower value; actives 3.2% (n = 360,000); AID 504652; P21728; activity change, negative = inhibition, % at 10 µM; in the data active means activity change below about -30%; further: on the % scale 0 is the no-effect control and ±100 the full control effect
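Tetracycline-induced HEK293 Trex D1 cells, force-coupled to calcium, dye-loaded; compounds added and read 180 s, then EC80 dopamine added and calcium flux tracked kinetically another 180 s.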
D1 PAM: human D1 dopamine receptor positive modulation; actives 0.036% (n = 360,000); HEK293 TREx D1 cells, calcium flux, dopamine EC20 potentiation; potentiation, % at 10 µM; in the data active means potentiation above about 30%; further: 0% is about no effect
D3 ag: agonists of human D3 dopamine receptor. P35462. D3R DiscoveRx beta-arrestin cells, luminescence, 90 min. max activation, %. AID 652048. actives 0.58% (n = 410,000); in the data active means max activation above about 30%; further: 0% is about no effect
Target sequence (P35462 whole entry, looked up): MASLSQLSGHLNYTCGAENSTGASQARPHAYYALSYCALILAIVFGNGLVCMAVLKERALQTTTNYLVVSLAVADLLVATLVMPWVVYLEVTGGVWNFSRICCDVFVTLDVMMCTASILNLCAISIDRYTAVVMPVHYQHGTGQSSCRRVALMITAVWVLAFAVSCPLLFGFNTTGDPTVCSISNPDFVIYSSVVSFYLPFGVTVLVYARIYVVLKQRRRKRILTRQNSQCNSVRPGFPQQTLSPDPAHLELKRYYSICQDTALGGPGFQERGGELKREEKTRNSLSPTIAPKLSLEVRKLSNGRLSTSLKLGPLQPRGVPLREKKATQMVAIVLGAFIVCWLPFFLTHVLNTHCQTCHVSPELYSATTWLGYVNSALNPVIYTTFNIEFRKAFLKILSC
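Agonist-mode cell screen: cells plated at 1500/well and incubated overnight at 37 °C, then exposed to library compounds for 90 min at 37 °C. Detection reagent was added for 30–60 min at room temperature, and luminescence was read.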
DRD3 antagonist: D3 dopamine receptor (human) antagonism; P35462; D3R cells, DiscoveRx beta-arrestin luminescence, antagonist mode; stronger effect = lower value; max response, negative = inhibition, %; actives 2.5% (n = 360,000); in the data active means max response below about -50%; inconclusive means no clear call, values can overlap the other calls; further: on the % scale 0 is the no-effect control and ±100 the full control effect
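Cells plated overnight at 1500 cells/well, then exposed to library compounds with dopamine controls for 90 minutes at 37 degrees C. DiscoveRx reagent added for 30–60 minutes at room temperature; luminescence read, quantitative HTS format.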
D1 agonist: agonists of human D1 dopamine receptor | P21728 | HEK293 T-REx D1 cells, calcium flux, agonist mode | activation, % at 2 µM | actives 1% (n = 360,000); in the data active means activation above about 30%; further: 0% is about no effect
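Agonism was scored from calcium flux recorded over 180 s (1 read/s) after pintool compound addition, following a 10-cycle baseline. Cells were inducible force-coupled HEK293 TREx D1, plated overnight at 30 C and loaded with no-wash calcium dye.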
Numbers without * were called inactive; u = inconclusive; x = not tested or not shown; ! = repeats disagree.

SMILES | D1 antag | D1 PAM | D3 ag | DRD3 antagonist | D1 agonist
COc1ccc(-c2onc(C)c2C)cc1S(=O)(=O)Nc1ccc(OC(F)(F)F)cc1 | -28 | 0 | 1 | x | 2
COc1ccc(OC)c(C2C(C(=O)c3cccs3)=C(O)C(=O)N2c2cc(C)on2)c1 (stereo unspecified) | 2 | 1 | 4 | -69* | 2
COc1cc(CNCc2ccc(SC)cc2)cc(OC)c1 | -2 | -1 | -11 | -13 | 33*
CCOC(=O)c1ccc(NC(=S)N(CCCN2CCCC2)Cc2cccs2)cc1 | -13 | -3 | -13 | -21 | 12
CCOc1ccccc1C(=O)Nc1c(C(=O)Nc2ccc(F)cc2)oc2ccccc12 | 7 | -1 | -8 | x | 5
Cc1ccc(C)c(OCc2nc3ccccc3[nH]2)c1 | -8 | 0 | 12 | 10 | 2
CN1CCN(CCCC(=O)c2ccc(C3CCCC3)cc2)CC1 | -30 | -4 | -42 | -55* | 17
CC1(C)S[C@@H]2[C@H](NC(=O)[C@H](N)c3ccccc3)C(=O)N2[C@H]1C(=O)OC1OC(=O)c2ccccc21 (stereo partly specified) | -9 | -6 | -34 | -67* | 0
CCOC(=O)C1CCN(Cc2ccc3ccccc3c2)CC1 | -2 | -8 | -26 | -75* | 6
Cn1c(=O)n(C)c2cc(NS(=O)(=O)c3ccc4c(c3)CCCC4)ccc21 | -34* | -4 | -14 | -22 | 7
CCOC(=O)C1CCN(Cc2nnnn2CCc2ccccc2)CC1 | 9 | -1 | 3 | -2 | 2
CCN(CC)c1ccc2cc(-c3nc(-c4ccc(OC)cc4)cs3)c(=O)oc2c1 | -58* | -1 | 33* | 102 | 419*
COc1ccc2oc(=O)c(C(=O)N3CCN(c4ccccc4)CC3)cc2c1 | -41* | -1 | 5 | -7 | 0
C/C(=N\NC(=O)C1(C)CC1(Br)Br)c1cccc(NC(=O)c2ccc(C)o2)c1 (stereo unspecified) | -2 | -5 | 37* | 77 | 6
COc1ccc(N2CCN(c3ncccc3-c3nc(-c4ccccc4C)no3)CC2)cc1 | -31* | -1 | 8 | x | 5
COc1ccc(C2CC(=O)N(CC(=O)Nc3ccc(C)c(Cl)c3)c3ccccc3S2)cc1OC (stereo unspecified) | 3 | -5 | 0 | x | 3
CCOc1ncccc1C(=O)NNC(=O)c1cccc(S(=O)(=O)Nc2ccc(OC)cc2)c1 | -46* | -14 | -11 | -5 | 3
Cc1cc(C)cc(Oc2ccc(S(=O)(=O)N3CCN(C)CC3)cn2)c1 | -10 | -3 | 11 | 14 | 0
CCOc1ccc(CNC(=O)C2CCCN(c3nn4cc(-c5ccc(OC)cc5)nc4s3)C2)cc1 (stereo unspecified) | -5 | 5 | 1 | x | 0
C/C(=N/NC(=O)c1ccco1)c1ccc(Br)s1 | -31* | -8 | 0 | -8 | 1
FC(F)(F)c1cc(Cl)c2nnc(-c3ccccn3)n2c1 | -8 | 2 | 1 | 11 | 1
COc1cccc(NC(=O)Nc2nc(SC(C)(C)C)ns2)c1 | -40* | -8 | 12 | -1 | 30
COc1ccc(C2C(Oc3ccccc3C)C(=O)N2Cc2ccc(F)cc2)cc1OC (stereo unspecified) | 10 | -5 | -11 | -69* | 7
CCCCC(=O)N(Cc1ccc(-c2ccccc2-c2nn[nH]n2)cc1)[C@@H](C(=O)O)C(C)C | x | x | -9 | x | x
COc1cccc(CNC(=O)CCCn2ccc3cc(S(=O)(=O)N4CCCC4)ccc32)c1 | 1 | -4 | 8 | 4 | 7
SMILES | D1 antag | D1 PAM | D3 ag | DRD3 antagonist | D1 agonist
CC(=O)C1=C(O)C(=O)N(Cc2cccnc2)C1c1ccc(C)cc1 (stereo unspecified) | -10 | -6 | x | x | 1
Cc1cccc(C)c1-n1nnnc1C(c1ccnc2ccccc12)N1CCCC1 (stereo unspecified) | x | x | -10 | -56* | x
COc1ccc(CCNc2nc(-c3sc(N)nc3C)cs2)cc1OC | -61* | -7 | -1 | 105 | 1
CCOC(=O)c1c(N)sc2c(NC(C)=O)cccc12 | -2 | -6 | 0 | -81* | 2
Cc1c(C(=O)Nc2ccc(F)cc2)oc2ccc(S(=O)(=O)N3CCCCCC3)cc12 | 7 | -1 | 4 | x | 2
NC(=O)c1ccccc1NC(=O)CCc1ccccc1 | -8 | -6 | 11 | -21 | 1
CN(c1ccccc1C(=O)Nc1cccc(Cl)c1Cl)S(C)(=O)=O | -3 | -3 | -11 | -57* | 3
Cc1ccc(C)c(N2CCN(C(=O)CCNS(=O)(=O)c3ccc4c(c3)oc(=O)n4C)CC2)c1 | -35* | -12 | 6 | 4 | 11

Compound activity as filed in PubChem BioAssay.
